Measured values from PubChem BioAssay (NCATS).
Records with an inconclusive call do not appear. A call without a number means that no potency is given here. Activity calls are given as the source filed them. Unless noted, the call rests on the fitted dose curve; in most records, active means well fitted curve in the direction sought with a large enough effect; inconclusive means small, poorly fitted or top-dose-only effect, or another doubt; inactive means no such curve, though single readings can be large; an effect the other way counts as inactive or inconclusive.

Tests used:
[1] = High-throughput drug toxicity screening in the BPDCN cell line Gen2.2 (AID 1224824; call rule not given here;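 further: cells exposed to compounds for 48 h before reading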); settings: Gen2.2 BPDCN cells; at 45.8 µM (top of the series) unless noted
Outline: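 CellTiter-Glo luminescence read after 48 h compound exposure at 37 C defines viability; percent activity set with DMSO as 100% and bortezomib (9.2 uM final) as 0%. 500 exponentially growing cells per well, RPMI plus 10% FBS.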

[2] = High-throughput drug toxicity screening in the BPDCN cell line Cal-1 (AID 1224825; call rule not given here); settings: Cal-1 BPDCN cell viability, qHTS; at 45.8 µM (top of the series) unless noted
Outline: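 CellTiter-Glo luminescence after 48 h compound exposure; percent activity scaled with DMSO as 100% and bortezomib (9.2 uM final) as 0%. Cal-1 cells seeded at 500/well in RPMI, 10% FBS, no phenol red.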

[3] = qHTS assay for measurement of the activity of small molecule inhibitors on Zika virus induced Caspase-3 activity in human iPSC derived neural progenitor cells (hNPCs) (AID 1224857); further: nearly all actives have a fitted effect of over 65% in size
Outline: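 Pretreat hNPCs with compound 1 h; infect ZIKV 2 FFU/cell; 6 h 37 C, 5% CO2; Caspase-Glo 3/7, 30 min RT; luminescence; normalize to no-virus and virus-only wells.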

[4] = qHTS assay for measurement of the activity of small molecule inhibitors on Zika virus induced Caspase-3 activity in human astrocytoma cells (AID 1224859)
Outline: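 Human SNB-19 astrocytoma cells in RPMI 1640 with 10% FBS receive compound one hour ahead of Zika virus at 2 FFU/cell. After 6 h infection, caspase-3/7 activity is detected by Caspase-Glo luminescence.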

[5] = qHTS Screen of the MIPE 4.0 Collection Against Ewings Sarcoma (RDES) (AID 1259252); further: nearly all actives have a fitted effect of over 35% in size; further: potency means the concentration at half of the fitted maximal effect
Outline: (§1)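 Dose series incubated 48 h with cells in RPMI plus 5% FBS, glutamine and penicillin/streptomycin; cell viability then quantified via CellTiter-Glo.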

[6] = qHTS Screen of the MIPE 4.0 Collection Against Ewings Sarcoma (TC71) (AID 1259253); further: nearly all actives have a fitted effect of over 40% in size; further: potency means the concentration at half of the fitted maximal effect
Outline: as §1

[7] = qHTS Screen of the MIPE 4.0 Collection Against Ewings Sarcoma (EW8) (AID 1259255); further: nearly all actives have a fitted effect of over 35% in size; further: potency means the concentration at half of the fitted maximal effect
Outline: as §1

[8] = qHTS profiling of the MIPE4 collection as inhibitors of Plasmodium falciparum (DD2) proliferation (AID 743345; call rule not given here); settings: P. falciparum Dd2 in erythrocytes, SYBR Green DNA, 72 h; at 28.5 µM (top of the series) unless noted
Outline: (§2)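 Parasite DNA was quantified by SYBR Green I fluorescence (ex 485, em 535 nm) after overnight lysis in saponin/Triton buffer at room temperature. Cultures at 0.3% parasitemia and 2.5% hematocrit were first exposed to compound for 72 h at 37 C; signals were normalised to artemisinin (0.29 uM) and vehicle wells.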

[9] = qHTS profiling of the MIPE4 collection as inhibitors of Plasmodium falciparum (DD2) proliferation (Rep 2) (AID 743346; call rule not given here); settings: P. falciparum Dd2 in erythrocytes, SYBR Green DNA, 72 h; at 28.5 µM (top of the series) unless noted
Outline: as §2

[10] = qHTS Screen of the MIPE 4.0 Collection Against Ewings Sarcoma (TC32) (AID 1259256); further: nearly all actives have a fitted effect of over 45% in size; further: potency means the concentration at half of the fitted maximal effect
Outline: as §1

[11] = qHTS assay to identify small molecule inhibitors of chordoma cells - UCH-2 (AID 1259356); further: potency means the concentration at half of the fitted maximal effect
[12] = qHTS profiling of the MIPE4 collection as inhibitors of Plasmodium falciparum (HB3) proliferation (AID 743347; call rule not given here); settings: P. falciparum HB3 in erythrocytes, SYBR Green DNA, 72 h; at 28.5 µM (top of the series) unless noted
Outline: as §2

[13] = qHTS assay to identify small molecule inhibitors of chordoma cells - UCH-1 (AID 1259355); further: nearly all actives have a fitted effect of over 55% in size
Outline: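 Screening used approved and investigational drugs in 15-point titration against 800 seeded cells per well. A fixed combination of auranofin with camptothecin, doxorubicin, rubitecan and topotecan followed compound addition, and growth was scored by CellTiter-Glo after 48hr.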

[14] = P-glycoprotein substrates identified in KB-3-1 adenocarcinoma cell line, qHTS therapeutic library screen (AID 1346986); settings: KB-3-1 parental cells viability, CellTiter-Glo, 72 h; at 44.5 µM (top of the series); further: nearly all actives have a fitted effect of over 60% in size
Outline: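 In 1536-well format, 500 cells/well received pinned compound titrations and were incubated 72 h, 5% CO2. Viability was read by CellTiter-Glo; cytotoxic if AC50 < 10 uM and efficacy >50%.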

[15] = Identifying Small Molecule Inhibitors of Pancreatic Cancer Stem Cells (SN12C, Adherent) (AID 1259358);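 further: potency means the concentration at half of the fitted maximal effect; cell survival measured after 48 h of compound exposure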
Outline: (§3)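 Endpoint: ATP-based luminescence, 48 h drug exposure. Bortezomib at 9.2 uM final as full-kill control; DMSO vehicle as negative control; activity normalized between vehicle and cell-free wells.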

[16] = Identifying Small Molecule Inhibitors of Pancreatic Cancer Stem Cells (SN12C, Spheroid) (AID 1259360); settings: Potency: SN12C spheroid viability; further: potency means the concentration at half of the fitted maximal effect
Outline: as §3

[17] = Identifying Small Molecule Inhibitors of Pancreatic Cancer Stem Cells (Panc1, Adherent) (AID 1259362); settings: viability; further: potency means the concentration at half of the fitted maximal effect
Outline: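 Cytotoxicity read by CellTiter-Glo luminescence after 48 h compound exposure at 37C; percent activity scaled between DMSO-treated cells and cell-free wells. Spheroid formats used cells pre-formed 14 days in stem cell media on hydrogel.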

SMILES	cell viability, % of control (lower = more cytotoxic) [1]	viability (% of control) [2]	Potency [3]	Potency [4]	Potency [5]	Potency [6]	Potency [7]	parasite growth remaining, % of DMSO control (lower = more inhibition) [8]	parasite growth, % of control (lower = inhibition) [9]	Potency [10]	Potency [11]	growth, % of control [12]	Potency [13]	outcome [14]	Potency [15]	Potency [16]	Potency [17]
Clc1ccccc1CN1CCc2sccc2C1	91.7%	45.9%	inactive	inactive	inactive	inactive	inactive	–	–	–	–	–	–	–	–	–	–
CN1CCCC(n2nc(Cc3ccc(Cl)cc3)c3ccccc3c2=O)CC1 (stereo unspecified)	9.12%	7.4%	inactive	inactive	1050 nM (active)	2640 nM (active)	8330 nM (active)	14%	7.67%	3720 nM (active)	inactive	–	–	–	–	–	–
Nc1ccc(S(=O)(=O)Nc2ccccn2)cc1	123%	112%	inactive	inactive	inactive	inactive	inactive	89.4%	84.7%	inactive	inactive	54.6%	–	–	–	–	–
O=C(O)c1cccnc1	127%	87.6%	inactive	inactive	inactive	inactive	inactive	–	95.2%	inactive	inactive	87.4%	inactive	–	–	–	–
CCN[C@H]1C[C@H](C)S(=O)(=O)c2sc(S(N)(=O)=O)cc21	71.7%	102%	inactive	inactive	inactive	inactive	inactive	19.2%	117%	inactive	inactive	103%	–	–	–	–	–
OC(Cn1cncn1)(Cn1cncn1)c1ccc(F)cc1F	66.2%	114%	inactive	inactive	inactive	inactive	inactive	101%	–	inactive	–	–	inactive	–	–	–	–
NC(=O)c1cccc(N)c1	84.2%	109%	inactive	inactive	inactive	inactive	inactive	95.5%	93.2%	inactive	–	54.9%	–	inactive	–	–	–
CC(C)(C#N)c1cc(Cn2cncn2)cc(C(C)(C)C#N)c1	47%	105%	inactive	inactive	inactive	inactive	inactive	91.9%	88.7%	inactive	inactive	66.6%	–	–	–	–	–
Cc1ncc([N+](=O)[O-])n1CCO	180%	76.6%	inactive	inactive	inactive	inactive	inactive	101%	96.3%	inactive	–	–	–	–	–	–	–
NC1(c2ccc(-c3nc4ccn5c(=O)[nH]nc5c4cc3-c3ccccc3)cc2)CCC1	7.66%	4.61%	inactive	inactive	23500 nM (active)	20900 nM (active)	4690 nM (active)	17.9%	7.57%	13200 nM (active)	–	8.07%	–	–	26400 nM (active)	23500 nM (active)	20900 nM (active)
CN(C)c1ccc(C(=C2C=CC(=[N+](C)C)C=C2)c2ccc(N(C)C)cc2)cc1	1.19%	1.42%	inactive	inactive	372 nM (active)	296 nM (active)	418 nM (active)	5.08%	6.31%	inactive	7300 nM (active)	2.46%	–	–	–	–	–
CCc1c2c(nc3ccc(OC(=O)N4CCC(N5CCCCC5)CC4)cc13)-c1cc3c(c(=O)n1C2)COC(=O)[C@]3(O)CC	21.9%	8.86%	inactive	inactive	332 nM (active)	332 nM (active)	469 nM (active)	59.3%	67.7%	inactive	inactive	–	–	–	–	–	–
COC(=O)Nc1nc2ccc(C(=O)c3ccccc3)cc2[nH]1	176%	22%	inactive	inactive	662 nM (active)	1480 nM (active)	526 nM (active)	97.7%	71%	418 nM (active)	inactive	–	inactive	–	–	–	–
CCOCC(O)COc1ccc(NC(=O)CC[S+](C)C)cc1 (stereo unspecified)	120%	110%	inactive	inactive	inactive	inactive	inactive	103%	97.7%	inactive	inactive	–	inactive	inactive	–	–	–
C[C@@H]1CN(c2c(F)c(N)c3c(=O)c(C(=O)O)cn(C4CC4)c3c2F)C[C@H](C)N1	89.9% [at 23.2 µM]	107% [at 23.2 µM]	inactive	inactive	inactive	inactive	inactive	83% [at 9.64 µM]	34.1% [at 9.64 µM]	inactive	inactive	72.3% [at 9.64 µM]	–	–	–	–	–
CC1=C(C(=O)O)N2C(=O)[C@@H](NC(=O)C(N)c3ccccc3)[C@H]2SC1 (stereo partly specified)	114%	12.1%	inactive	inactive	inactive	inactive	inactive	95.4%	151%	inactive	–	108%	–	inactive	–	–	–
O=C(O)CCn1c2c(c3ccccc31)C[C@H](NS(=O)(=O)c1ccc(F)cc1)CC2	124%	118%	inactive	inactive	inactive	inactive	inactive	–	–	inactive	–	–	–	inactive	–	–	–
CC(=O)[C@H]1CC[C@H]2[C@@H]3CC=C4C[C@@H](O)CC[C@]4(C)[C@H]3CC[C@]12C	106%	107%	inactive	inactive	inactive	inactive	inactive	88.9%	85.3%	inactive	inactive	–	–	–	–	–	–
NS(=O)(=O)c1cc2c(cc1Cl)NC(C(Cl)Cl)NS2(=O)=O (stereo unspecified)	43.4%	94.1%	inactive	inactive	inactive	inactive	inactive	86.3%	65%	inactive	–	60.5%	–	inactive	–	–	–
